In the supplement of paper PMC6555819:

What follows are sequences tested on PPARg:RXRa (NR concentration 180 nM, RXRa partner concentration 90 nM) (assay: PBM binding z-score (relative to random genomic background probes); higher = stronger binding; sequences stand for … in GC…GCGATTGACAGCGTAGAATGAAGG).
Method in brief: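 Random background probes are the reference for binding z-scores. These scores derive from regression-normalized fluorescence on custom Agilent 4×180K protein-binding microarrays incubated 1 h with ligand-free nuclear receptor dimers. Binding was detected with antibodies against each partner (one per run).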

Sequence	PBM binding z-score
AATACAGGGTCATCTTAGGCCAGAGTACGCACAG	6.19
TATCAAAGTTCAAAGGTAACGTAAGTATCCACAC	6.12
ATCGAAAGGTCCAAGGTGAGTATACCCACCCGAA	1.01
TACCCTAGGTCATTGGGCCAGTATAGTACGCATC	4.27
AGAATGGGGTTACCAAAGATCAGGGAAACGCTTG	4.62
AATACAGGGTGACTAGGCCAGAGTAGGTACGAAT	2.6
GTTACAGGGTCAAGGCCAGAGTACGCGTATTGAT	5.4
ATATGTAGGATAGCTGGGGTCATTCAGACTAGGC	2.42
TACCCTAGGTCATTCAGGGGCCAGTATAGAAAGC	2.52
CCTACTGGACCAAGGTCATTGATCAGTCAAAGCA	2.11
AGTCAAAGTTCATCTAGGTAACATAAGATATGCT	6.9
GCATATAGGTAATACAAGGTCAAAGTCCGATTGT	2.69
CGTCCAAGGTCAATGCTAGATCAGTGAAAGCATT	3.65
CCTACTGGGCCATTCAGAGGGCATTGATCATATG	0.602
CCTACTGGGCCGTTCAGAGGTCATTGATCATATG	1.33
TGTCAATGTTCAAAGGTAACGTAAGTATCCACAC	2.34
ATATGTAGGTTATCGGGTCATACAGTTTGCGCAT	7.64
ATATGTAGGTTACCTGGGGTCATTCAGACTAGGC	7.13
TAGCCTAGGTCATTCAGGGGCCAGCATAGAAAGC	2.37
AGTCAAAGTTGAGGACGAGGTAACGTAAAGCACG	1.44

Sequence	PBM binding z-score
ACTTACGGCTCAACGAGGTTATAGCACGCGTATA	0.821
CACACTAGGTCACAGAGGTCAAAGTCCGTGCGTA	9.53
TCTGCTAGGTCAACGTTGGTCAGCTAATCTGCTA	2.49
AGAATGAGGTTACTAAAGATCAGGGAAACGCTTG	1.81
TAGCCTAGGTCATTCAGGGGCAAGTATAGAAAGC	2.47
CCTTACGGGTCAAGGTTATAGCCCGGGTGGTACG	4.06
CCTTACGGGTTACTCCAGGTTATAGCATCGGAGT	0.504
TCTTGTAGATCGATAGAGGTTAAGAAAGTGCGCT	-0.159
CCTTACGGGTCACTCCAGGTCATAGCATCGGAGT	4.38
ATATGTAGGTTAGCTGAGGTCATTCAGACTAGGC	5.21
TAGCCTAGTTCATGCGGGCCAGTATAGTGTCGGC	-0.0909
CAAAATAGGTCACCGGAAGGTCAAAGTCCGCATG	9.14
ATCGAAAGGTCGACCAGGTGAGTATACACCGTTT	3.14
GCTGCTAGGTCAACTGATGGTCATCTAAAGCTCG	2.92
CCTACTGGGCCAAAGGTGATTGATTCCAATGCTC	8.87
CAAACTAGGTCACAGTGGTCAAAGTCCGTGCGTA	8.83
ATATGTAGTTTATCGGGTCATTCAGTTTGCGCAT	1.86
CAAACTAGGTCACAAAAGGTCAAAGTCGAATGAC	10.1
TCTAGTTGGTCTAAGGTCACACACTCGAAATGCG	5.15
AATACAAGGTCATCGTAGGCCAGAGTACGCACAG	6.55
